Rows were chosen to be rich in hits. Some 0.69% of all compounds tested hit in one or more screens of this group.
PfHsp90 yeast 2: inhibits growth of yeast expressing Plasmodium falciparum Hsp90 | inhibition, % at 9.4 µM | 310,000 compounds, 0.32% hits | S. cerevisiae expressing PfHsp90, BacTiter-Glo ATP, 48 h; yeast lacking PDR1 and PDR3 efflux regulators;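 active = every replicate shows inhibition above about 80%, whatever the replicate mean, limit read from the data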
AddAB inh: less growth of phage-infected E. coli with AddAB | 330,000 compounds, 0.29% hits | inhibition, % at 11.9 µM | E. coli expressing H. pylori AddAB, absorbance growth | AID 435030; in the data active = inhibition above about 12%
E coli growth-1: E. coli growth inhibition; AID 1053175; OD600 absorbance (concentration not given with the values); 330,000 compounds, 0.21% hits; Escherichia coli growth, OD600, 23 h; active compounds read low;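 active = OD600 absorbance below the run mean of sample wells minus 3.6 SD, in any replicate, cut at about 0.56 in these data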
E coli growth-2: bacterial growth inhibition, counter-screen for AddAB inhibitors | inhibition, % at 11.9 µM | 330,000 compounds, 0.27% hits | AID 449728 | E. coli V3065 growth, OD600 absorbance, 18 h;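 active = inhibition above the campaign's mean inhibition across all tested compounds plus 3 SD, cut at about 9.9% in these data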;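 also: uninfected addAB+ strain grown without phage in ampicillin broth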
Tat transport: blocks Tat-dependent protein export in E. coli | AID 488895 | inhibition, % at 10 µM | 340,000 compounds, 0.036% hits | E. coli MC4100 TorA-mCherry Tat export, fluorescence;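 active = mean replicate inhibition at least 50% and at least half of replicates individually reaching 50%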;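 also: exported cargo escapes ClpAP degradation while cytoplasmic cargo is degraded and loses fluorescence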
phage Ecoli inh: E. coli growth loss with phage present. growth absorbance. 360,000 compounds, 0.26% hits. AID 651602. inhibition, % at 11.9 µM; in the data active = inhibition above about 11%
AddAB confirm: growth loss of T4-infected E. coli expressing H. pylori AddAB, confirmed; AID 488942; 880 compounds, 64% hits; inhibition, % at 11.9 µM; E. coli V3065 expressing H. pylori AddAB, T4 phage, OD; T4 phage with gene 2 nonsense mutations; shares compounds with AddAB inh;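 active = mean inhibition above a set limit taken from the earlier primary screen, cut at about 13% in these data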;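 also: higher means less bacterial growth since AddAB block lets phage replicate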
RecBCD counter: reduces growth of phage-infected RecBCD+ E. coli, AddAB inhibitor counter-screen. E. coli V66 + mutant T4 phage, OD growth. inhibition, % at 11.9 µM. 880 compounds, 73% hits. shares compounds with AddAB inh. AID 488955;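 active = mean inhibition above the mean of solvent-only control wells plus 3 SD, cut at about 4% in these data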;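 also: optical density read after an 18 h incubation at 37 °C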
Bact viability: reduces bacterial viability, AddAB inhibitor counter-screen. AID 488956. inhibition, % at 11.9 µM. absorbance (AddAB counterscreen). shares compounds with AddAB inh. 880 compounds, 35% hits; in the data active = inhibition above about 25%
A number is an active result; i = inactive; nt = no result given.

SMILES | PfHsp90 yeast 2 | AddAB inh | E coli growth-1 | E coli growth-2 | Tat transport | phage Ecoli inh | AddAB confirm | RecBCD counter | Bact viability
O=C(/C(=C/O)N=Nc1ccccc1)c1ccncc1 | nt | i | i | i | i | i | nt | nt | nt
CCON=C(C)c1c(O)c2ccccc2n(C)c1=O | nt | nt | i | nt | nt | nt | nt | nt | nt
S=C(NCc1ccc(Cl)cc1Cl)Nc1ccccc1 | i | i | i | i | i | i | nt | nt | nt
O=[N+]([O-])c1ccc(/C=[N+](\[O-])[C@@H]2CCCC[C@@H]2/[N+]([O-])=C/c2ccc([N+](=O)[O-])o2)o1 | i | i | i | i | i | i | nt | nt | nt
CC(=O)C1C(c2ccccc2)NC(=O)N(Cc2ccccc2)C1C (configuration not stated) | nt | nt | i | nt | nt | nt | nt | nt | nt
COc1ccc(C(NC(=O)C(C)C)c2ccc3cccnc3c2O)cc1 (configuration not stated) | i | 25.9 | i | 26.0 | i | 24.6 | 25.8 | 24.0 | i
COc1ccc(C=c2sc(=CC(=O)c3ccc(C)cc3)[nH]c2=O)c(OC)c1 | nt | nt | i | nt | nt | nt | nt | nt | nt
O=c1c2ccccc2nc(/C=C/c2ccc([N+](=O)[O-])o2)n1CCCO | i | 31.1 | i | 20.0 | i | i | 97.6 | 10.8 | 41.2
Cn1c(NC2CCCCC2)cc(=O)n(C)c1=O | i | i | i | i | i | i | nt | nt | nt
CCn1cc(SCC(=O)NCc2ccc3c(c2)OCO3)c2ccccc21 | i | i | i | i | i | i | nt | nt | nt
CCC(C)NC(=O)c1cn(CC)c2cc(N3CCN(C(=O)c4ccco4)CC3)c(F)cc2c1=O (configuration not stated) | i | 18.3 | i | 11.5 | i | i | 96.4 | i | i
NCCCCCc1cn(C(CCC(=O)O)C(=O)NCCCCCCCCCCC(=O)N2CCNCC2)nn1 (configuration not stated) | nt | nt | i | nt | nt | nt | nt | nt | nt
Cc1ccc(C=Nn2c(C)n[nH]c2=S)o1 | nt | nt | i | nt | nt | nt | nt | nt | nt
C#CCOCCOCCOCCNc1nc(N2CCN(C(=O)C(CCCCN)n3cc(C(N)CC(C)C)nn3)CC2)nc(N2CCN(C(=O)C(C(C)CC)n3cc(C(N)CC(C)C)nn3)CC2)n1 (configuration not stated) | nt | nt | i | nt | nt | nt | nt | nt | nt
COc1ccc(/C=C2\SC(=S)N(CCCC(=O)NNC(=O)c3ccccc3O)C2=O)cc1 | i | i | nt | i | i | i | nt | nt | nt
Cn1c([N+](=O)[O-])cnc1COC(N)=O | i | 26.4 | i | 17.2 | i | i | 78.5 | 5.2 | 56.9
CCCCn1c(SCC(=O)c2ccc(O)c(O)c2)nc2ccsc2c1=O | i | 15.1 | i | i | i | nt | i | 4.7 | i
COC(=O)c1sc2ccccc2c1C(=O)OC | i | nt | i | nt | i | i | nt | nt | nt
CCc1cccc(NC(=O)CCCSc2nc3ccccc3[nH]2)c1 | i | 12.4 | i | i | i | i | i | i | i
O=C(N/N=C/C(Br)=C\c1ccccc1)c1ccc2nc[nH]c2c1 | i | 12.4 | nt | i | i | i | i | i | i
NS(=O)(=O)c1ccc(CCNC(=O)CSc2ccsc2[N+](=O)[O-])cc1 | i | 15.8 | i | 14.6 | i | i | 39.9 | 5.4 | 31.8
CC(=NN(C)C)C1=C(O)c2ccccc2C1=O | nt | nt | i | nt | nt | nt | nt | nt | nt
CCOc1ccc(NC(=O)CCNC(=O)c2ccco2)cc1 | i | 13.5 | i | i | i | i | i | 4.7 | i
COc1cccc(NC(=S)NN=C2CC(C)(C)Oc3ccc(O)cc32)c1 | nt | nt | i | nt | nt | nt | nt | nt | nt
O=C(NC(Cc1ccc2c(c1)OCO2)C(=O)NC(Cc1ccccc1)C(=O)O)c1ccccc1 (configuration not stated) | i | 97.1 | i | 93.4 | i | i | i | i | i
SMILES | PfHsp90 yeast 2 | AddAB inh | E coli growth-1 | E coli growth-2 | Tat transport | phage Ecoli inh | AddAB confirm | RecBCD counter | Bact viability
CCn1cc(C(=O)NCc2ccco2)c(=O)c2cc(F)c(N3CCN(C(=O)c4ccco4)CC3)cc21 | i | 48.8 | 0.445 | 50.0 | i | i | 102.2 | 4.0 | 75.5
CCCc1cc(C(=O)Nc2ccccc2SC)no1 | i | 98.1 | i | 90.7 | i | i | i | i | i
Cc1nnc(SCC(=O)NCc2ccc3c(c2)OCO3)s1 | i | 18.7 | i | 44.2 | i | i | i | i | i
COc1ccc(-c2cc(C(=O)NN=Cc3cc(OC)c(OC)cc3OC)c3ccccc3n2)cc1 | nt | nt | i | nt | nt | nt | nt | nt | nt
COc1ccccc1Nc1nc(Cl)nc(NC(C)(C)C)n1 | i | 95.7 | i | 78.9 | i | i | i | i | i
Cn1ccc2ccc(C3=CC(=O)CC(c4ccc(F)cc4)C3)cc21 (configuration not stated) | nt | nt | i | nt | nt | nt | nt | nt | nt
COC(=O)c1sc2ccccc2c1N | i | 35.4 | i | 21.2 | i | i | i | i | i
Cc1cc(SCC(=O)N/N=C/c2ccc(O)c(O)c2O)c(C)cc1Br | nt | 16.1 | nt | 17.8 | i | 16.7 | i | 10.3 | i
CCOC(=O)CC1c2ccccc2S(=O)(=O)N1Cc1ccc(Cl)cc1 (configuration not stated) | nt | nt | i | nt | nt | nt | nt | nt | nt
CCC(C)C(C(=O)NCCCCCCCCCCC(=O)N1CCNCC1)n1cc(CCCCCN)nn1 (configuration not stated) | nt | nt | i | nt | nt | nt | nt | nt | nt
CCCCc1ccc(NC(=O)CSc2nc3ncccc3[nH]2)cc1 | i | i | i | i | i | i | nt | nt | nt
CC1OC2(C)OC(=N)C1(C#N)C(C#N)(C#N)C2c1ccccc1 (configuration not stated) | i | 36.9 | i | 23.3 | i | i | i | i | i
COc1ccc(OC)c(-c2c3cc(O)c(=O)cc-3oc3cc(O)c(O)cc23)c1 | i | 14.1 | nt | i | i | nt | i | i | i
O=C(NN=C/C(Br)=C\c1ccccc1)c1ccc2nc[nH]c2c1 | nt | nt | i | nt | nt | nt | nt | nt | nt
Cc1ccc(NC(=O)CCNC(=O)c2ccco2)cc1 | i | 14.6 | i | i | i | i | i | i | i
CCCC=NNC(=O)c1[nH]c2c([N+](=O)[O-])cccc2c1C | nt | nt | i | nt | nt | nt | nt | nt | nt
Cc1ccc(C)c(NC(=S)N2CCN(c3ccccn3)CC2)c1 | i | i | i | i | i | i | nt | nt | nt
N#Cc1ccc(-c2nc3cc(Cl)ccc3c(=O)n2O)cc1 | i | i | i | i | i | i | nt | nt | nt
O=C1C2C(c3ccc(Cl)cc3)N3C(=O)N(c4cccc(Br)c4)C(=O)[C@@]3(Cc3ccc(Cl)cc3)C2C(=O)N1C1CCCCC1 (some centres not stated) | nt | nt | i | nt | nt | nt | nt | nt | nt
CC1=C(C(=O)OCC2CCCO2)C(c2coc3ccc(Cl)cc3c2=O)C2=C(CCCC2=O)N1 (configuration not stated) | i | i | i | i | i | i | nt | nt | nt

Screens (PubChem BioAssay)
